Bioassay records from PubChem BioAssay.
Only some compounds are listed: those with a hit (about 5.6% of all), similar ones and a draw of the others.
PHOSPHO1 inh: PubChem AID 1565; Phosphoethanolamine/phosphocholine phosphatase (Homo sapiens), Q8TCT1; recombinant PHOSPHO1, absorbance phosphatase assay; inhibition, % at 13.3 µM; 290,000 tested, 1.1% active; in the data active means inhibition above about 60%
Target sequence (Q8TCT1 whole entry, looked up): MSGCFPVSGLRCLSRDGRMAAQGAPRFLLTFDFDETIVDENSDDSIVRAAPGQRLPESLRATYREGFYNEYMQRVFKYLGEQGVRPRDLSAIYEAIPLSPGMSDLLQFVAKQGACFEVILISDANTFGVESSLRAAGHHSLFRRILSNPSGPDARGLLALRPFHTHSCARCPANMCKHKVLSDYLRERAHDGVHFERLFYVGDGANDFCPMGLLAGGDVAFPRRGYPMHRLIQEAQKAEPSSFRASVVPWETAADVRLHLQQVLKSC
PfGluPho inh: PfG6PD enzyme inhibitors, primary screen, biochemical, fluorescence intensity, uHTS; PfGluPho enzyme, NADPH resazurin-diaphorase fluorescence; inhibition, % at 20 µM; 350,000 tested, 0.78% active; AID 504690, 2011; glucose-6-phosphate dehydrogenase-6-phosphogluconolactonase (Plasmodium falciparum 3D7);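 active means inhibition reaching at least a set limit at 20 µM in the primary screen, cut at about 59% in these data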;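 further: 0% = DMSO wells with substrate and 100% = DMSO wells lacking glucose-6-phosphate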
ALR inh: inhibitors of human ALR sulfhydryl oxidase, primary screen, biochemical, H2O2 detection, HRP-luminol luminescence, single point. FAD-linked sulfhydryl oxidase ALR (Homo sapiens), P55789. purified ALR, DTT oxidation. inhibition, % (concentration not given with the values). 290,000 tested, 3.8% active. AID 485317, 2010;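 active means mean replicate inhibition above about 79%, with every replicate also reaching it, limit read from the data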
Target sequence (P55789 whole entry, looked up): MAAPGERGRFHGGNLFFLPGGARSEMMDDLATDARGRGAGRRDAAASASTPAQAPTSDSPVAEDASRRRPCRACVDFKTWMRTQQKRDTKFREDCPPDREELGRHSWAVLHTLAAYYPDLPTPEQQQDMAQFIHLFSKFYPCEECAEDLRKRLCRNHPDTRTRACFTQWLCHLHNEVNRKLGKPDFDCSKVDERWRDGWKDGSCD
PfM18AAP inh: PfM18AAP inhibitors, malaria aminopeptidase, primary screen, biochemical, QFRET, recombinant enzyme | AID 1822, 2009 | H-Glu-NHMec fluorogenic cleavage | 290,000 tested, 1.2% active | M18 aspartyl aminopeptidase (Plasmodium falciparum 3D7) | inhibition, % at 7.35 µM;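 active means inhibition above the campaign mean inhibition over all tested compounds plus 3 SD, cut at about 28% in these data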;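 further: 0% = plate median of test compound wells and 100% = 2 mM ZnCl2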
Cardio protect: cardioprotection against H2O2-induced cell death, primary screen, uHTS, H9c2 cells, ATPLite luminescence | 360,000 tested, 0.63% active | protection from H2O2 cell death, % at 20 µM | H9c2 cardiomyocytes, H2O2 injury protection, 2 h;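 active means compounds giving at least 50% protection of heart cells from peroxide-induced death in the single-dose screen, raw or plate-pattern-corrected value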;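 further: 0% = DMSO wells with peroxide and 100% = DMSO wells without peroxide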
The depositor's hits bear a star.

How did Cc1ccc(C)c(S(=O)(=O)N2CCC(c3nc4c(nnn4Cc4ccc5c(c4)OCCO5)c(=O)[nH]3)CC2)c1 do in these assays?
PHOSPHO1 inh: 33; PfGluPho inh: -10; ALR inh: -7; PfM18AAP inh: 2; Cardio protect: -8

How did CC(C)OC(=O)CSc1nnc(-c2cnccn2)n1Cc1ccco1 do in these assays?
PHOSPHO1 inh: 12; PfGluPho inh: -3; ALR inh: -7; PfM18AAP inh: -5; Cardio protect: 17

How did O=C1CSC(c2ccccn2)N1c1cccc(Cl)c1 (stereo not given) do in these assays?
PHOSPHO1 inh: 15; PfGluPho inh: -7; ALR inh: 99*; PfM18AAP inh: 7; Cardio protect: 14

Results for CCC(CO)Oc1cc(NCc2ccccc2Cl)c2ncn(C(C)C)c2c1 (stereo not given) ?
PfGluPho inh: 24; ALR inh: 16; Cardio protect: -13

What do the screens show for `Cn1c(=O)c(=O)n(C)c2cc(S(=O)(=O)CCC(=O)NCc3ccccc3)ccc21`?
PHOSPHO1 inh: -40; PfGluPho inh: -17; ALR inh: 99*; PfM18AAP inh: 5; Cardio protect: 11

Results for N#Cc1ccccc1NC(=O)COC(=O)c1ccc2c(c1)OCO2 ?
PfGluPho inh: 15; ALR inh: -7; Cardio protect: 1

Results for Cc1nc(SCc2ccc(C(=O)O)cc2)nc2c1CCCC2 ?
PHOSPHO1 inh: 16; PfGluPho inh: -34; ALR inh: 96*; PfM18AAP inh: 5; Cardio protect: 3

What do the screens show for `CC1CC(C)CN(C(=O)CCCn2c(=S)[nH]c3ccccc3c2=O)C1` (stereo not given)?
PHOSPHO1 inh: 46; PfGluPho inh: 0; ALR inh: 96*; PfM18AAP inh: 0; Cardio protect: 7

Results for CN(C)C(CNC(=O)CN1C(=O)NC2(CCc3ccccc32)C1=O)c1ccco1 (stereo not given) ?
PHOSPHO1 inh: -7; PfGluPho inh: 3; ALR inh: 100*; PfM18AAP inh: -3; Cardio protect: -3

How did O=C(CNC(=O)c1ccccc1Br)N/N=C/c1cc(Br)ccc1O do in these assays?
PHOSPHO1 inh: -7; PfGluPho inh: -34; PfM18AAP inh: -13; Cardio protect: 74*

How did CC(Sc1nnc(-c2ccccc2F)n1C)C(=O)NC1CCCCC1 (stereo not given) do in these assays?
PfGluPho inh: -10; ALR inh: 1; Cardio protect: -1

Results for CC(=O)Nc1ccc(NC(=O)COC(=O)Cc2c[nH]c3ccccc23)cc1 ?
PHOSPHO1 inh: -2; PfGluPho inh: 0; ALR inh: 83*; PfM18AAP inh: 2; Cardio protect: 1

What do the screens show for `CSc1nc2c(c(=O)[nH]1)CCCC2`?
PHOSPHO1 inh: -7; PfGluPho inh: 8; ALR inh: -5; PfM18AAP inh: -6; Cardio protect: 12

What do the screens show for `COc1ccc(-c2[nH]ncc2CN(C)C(C)c2cccs2)c(F)c1` (stereo not given)?
PHOSPHO1 inh: 40; PfGluPho inh: 13; ALR inh: 4; PfM18AAP inh: -5; Cardio protect: -8

Results for CC(=O)Nc1ccc(S(=O)(=O)Nc2nc3ccccc3nc2N2CCOCC2)cc1 ?
PfGluPho inh: -33; Cardio protect: -2

Results for Cc1cccc(C(=O)N/C(=C\c2ccco2)C(=O)N2CCCC2)c1 ?
PHOSPHO1 inh: 28; PfGluPho inh: 0; ALR inh: 95*; PfM18AAP inh: 29*; Cardio protect: -2

Results for COc1cc([C@H]2OC[C@H]3[C@@H]2CO[C@H]3c2ccc(O)c(OC)c2)ccc1O ?
PfGluPho inh: -3; ALR inh: 98*; Cardio protect: 4

What do the screens show for `CCSc1cc(C2C(C(=O)OC)=C(C)NC3=C2C(=O)CCC3)c(C)o1` (stereo not given)?
PHOSPHO1 inh: 102*; PfGluPho inh: 18; ALR inh: -37; PfM18AAP inh: -14; Cardio protect: 8

How did Nc1ccc(SCC(=O)Nc2cccc([N+](=O)[O-])c2)cc1 do in these assays?
PHOSPHO1 inh: 32; PfGluPho inh: 10; ALR inh: 99*; PfM18AAP inh: -4; Cardio protect: 12

Results for C=C(C(=O)c1ccccc1)C(C)C(=C)C(=O)c1ccccc1 ?
PHOSPHO1 inh: 2; PfGluPho inh: -29; ALR inh: 87*; PfM18AAP inh: 4; Cardio protect: -16

What do the screens show for `Cc1ccc(-n2c(N)cc(=O)nc2SCC(=O)N2CCN(c3ccccc3)CC2)cc1C`?
PHOSPHO1 inh: 23; PfGluPho inh: 1; ALR inh: 68; PfM18AAP inh: 1; Cardio protect: 3

Results for CCC(C)Nc1nc2c(c(=O)[nH]c(=O)n2C)n1CCCc1ccccc1 (stereo not given) ?
PHOSPHO1 inh: -2; PfGluPho inh: -1; ALR inh: 82*; PfM18AAP inh: 4; Cardio protect: 3

What do the screens show for `CCOC(=O)c1ccc(S(=O)(=O)Nc2nc3cc(S(=O)(=O)NC4=NCCCCC4)ccc3s2)cc1`?
PHOSPHO1 inh: -8; PfGluPho inh: 12; ALR inh: 97*; PfM18AAP inh: -18; Cardio protect: 0

What do the screens show for `CC(=O)Nc1ccc(NS(=O)(=O)c2cc(-c3n[nH]c(=O)c4ccccc34)ccc2C)cc1`?
PHOSPHO1 inh: 32; PfGluPho inh: 1; PfM18AAP inh: 5; Cardio protect: 56*

What do the screens show for `CC1(C)CC(=O)C(C2C3=C(CC(C)(C)CC3=O)Oc3c(Br)cc(Br)cc32)=C(O)C1` (stereo not given)?
PfGluPho inh: -3; ALR inh: 5; PfM18AAP inh: 0; Cardio protect: -19

How did O=C(N1CCOCC1)N1CCN(S(=O)(=O)c2cccc([N+](=O)[O-])c2)CC1 do in these assays?
PHOSPHO1 inh: -4; PfGluPho inh: -7; ALR inh: -5; PfM18AAP inh: 2; Cardio protect: -5

How did COc1ccc(CCN2C(=O)CC(Nc3ccc(N4CCOCC4)cc3)C2=O)cc1OC (stereo not given) do in these assays?
PHOSPHO1 inh: 19; PfGluPho inh: 32; ALR inh: 99*; PfM18AAP inh: 15; Cardio protect: 22

How did COc1ccc(N2CCN(CCNC(=O)C3CCN(S(=O)(=O)c4cccs4)CC3)CC2)cc1 do in these assays?
PHOSPHO1 inh: 15; PfGluPho inh: 3; ALR inh: 12; PfM18AAP inh: 2; Cardio protect: -1

How did Cc1sc2c(c1C)c(=O)nc1scc(C)n12 do in these assays?
PfM18AAP inh: -1

Results for CCOC(=O)CSc1nnc(CSc2nc3ccccc3c(=O)[nH]2)n1-c1ccccc1 ?
PHOSPHO1 inh: -27; PfGluPho inh: -12; ALR inh: -15; PfM18AAP inh: 1; Cardio protect: 51*

How did Cn1cnnc1SCc1ccc(-c2ccc(Br)cc2)o1 do in these assays?
PHOSPHO1 inh: 85*; PfGluPho inh: 34; ALR inh: 43; PfM18AAP inh: 5; Cardio protect: -21

How did CC(C)(C)OC(=O)C[C@@H]1C/C=C\C[C@H](CC(=O)N[C@H](CO)Cc2ccccc2)C(=O)N[C@H](Cc2ccccc2)COC1=O do in these assays?
PfGluPho inh: -1; ALR inh: 2; Cardio protect: 19

How did C=CCn1c(N)c(C(=O)Nc2ccc(C)cc2)sc1=S do in these assays?
PHOSPHO1 inh: 17; PfGluPho inh: 23; ALR inh: 17; PfM18AAP inh: 9; Cardio protect: -13
